LDHA inh = qHTS assay for inhibitors of human lactate dehydrogenase. activity change, % (values are at about 110 or 230 µM). AID 1347041, 2019. 480,000 compounds, 0.15% hits. purified LDHA, NADH/diaphorase-resazurin fluorescence; active compounds read low. L-lactate dehydrogenase A chain (Homo sapiens), P00338; in the data active = activity change below about -30%; inconclusive = mostly about -25% to -30%;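 note: plate controls were DMSO wells for no effect and wells without enzyme for full effect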
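Remaining NADH was detected by diaphorase (0.133 mg/mL) converting 37 µM resazurin to fluorescent resorufin, read at 0 and 20 minutes. The preceding 5-minute room-temperature reaction used 2 nM LDHA, 0.2 mM sodium pyruvate and 0.06 mM NADH at pH 7.4.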
DT40 TDP1 CPT = qHTS for Inhibitors of human tyrosyl-DNA phosphodiesterase 1 (TDP1): qHTS in cells in presence of CPT. chicken DT40 Tdp1-/-;hTDP1 cells + 20 nM CPT, ATP luminescence, 48 h. Potency, µM (series often up to 46.2 µM), inactives show at the top dose activity change, negative = growth inhibition, usual class: inhibitors. 420,000 compounds, 12% hits; note: potency is the fitted concentration of half-maximal effect; nearly all actives have a fitted effect of over 55% in size
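Chicken DT40 Tdp1-/- cells stably complemented with human TDP1 were seeded at 400 cells/well in medium containing 20 nM camptothecin, exposed to pin-transferred compounds, and grown at 37 °C for at least 48 hr. Viability was read as ATP luminescence.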
TDP1 cell noCPT = qHTS for Inhibitors of human tyrosyl-DNA phosphodiesterase 1 (TDP1): qHTS in cells in absence of CPT. DT40 Tdp1-/- hTDP1 cells, no CPT, ATP luminescence, 48 h. Potency, µM (titrated, usually from 46.2 µM), without a hit: at the highest dose activity change, negative = growth inhibition, hits mostly inhibitors. 420,000 compounds, 15% hits. AID 686978, 2013; note: potency is the fitted concentration of half-maximal effect; nearly all actives have a fitted effect of over 55% in size
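A cellular qHTS used chicken DT40 cells lacking endogenous Tdp1 but carrying stably transfected human TDP1. Compounds were applied without camptothecin, and cell growth kinetics were judged by ATP-dependent luminescence after ≥48 hr.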
IL1B secr inh = qHTS for Inhibitors of Inflammasome Signaling: IL-1-beta AlphaLISA Primary Screen; AID 743279, 2014; activity change, % at 57.5 µM; THP-1 LPS/ATP IL-1B secretion, AlphaLISA, 16 h; active compounds read low; 360,000 compounds, 4.7% hits; in the data active = activity change below about -50%; inconclusive = mostly about -30% to -49%
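Secreted IL-1B measured by AlphaLISA bead assay after 16 h compound exposure of THP-1 cells; compounds (final up to 57.5 uM) added 1 h before LPS (250 ng/mL) and ATP (1.25 mM) stimulation; lower signal means less secretion.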
Gal4-VP16 FLuc = VP16 counterscreen qHTS for inhibitors of ROR gamma transcriptional activity; 310,000 compounds, 3.5% hits; Potency, µM (doses to about 53.6 µM), without a hit: at the top dose activity, negative = inhibition, usual class: inhibitors; Drosophila S2 Gal4-VP16 UAS-luciferase, luminescence, 20 h;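 note: Gal4-VP16 expression switched on by copper sulfate through the metallothionein promoter; potency is the fitted concentration of half-maximal effect; nearly all actives have a fitted effect of over 50% in size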
RORgamma inh = qHTS for inhibitors of ROR gamma transcriptional activity; Nuclear receptor ROR-gamma (Mus musculus), P51450; Drosophila S2 Gal4-RORgamma UAS-luciferase reporter, 20 h; Potency, µM (series often up to 53.6 µM), for the others: at the top dose activity change, negative = inhibition, actives largely listed as inhibitors; 310,000 compounds, 5.4% hits; AID 2551, 2010; note: potency is the fitted concentration of half-maximal effect; nearly all actives have a fitted effect of over 60% in size
Target sequence (P51450 whole entry, looked up, the tested form may be a part): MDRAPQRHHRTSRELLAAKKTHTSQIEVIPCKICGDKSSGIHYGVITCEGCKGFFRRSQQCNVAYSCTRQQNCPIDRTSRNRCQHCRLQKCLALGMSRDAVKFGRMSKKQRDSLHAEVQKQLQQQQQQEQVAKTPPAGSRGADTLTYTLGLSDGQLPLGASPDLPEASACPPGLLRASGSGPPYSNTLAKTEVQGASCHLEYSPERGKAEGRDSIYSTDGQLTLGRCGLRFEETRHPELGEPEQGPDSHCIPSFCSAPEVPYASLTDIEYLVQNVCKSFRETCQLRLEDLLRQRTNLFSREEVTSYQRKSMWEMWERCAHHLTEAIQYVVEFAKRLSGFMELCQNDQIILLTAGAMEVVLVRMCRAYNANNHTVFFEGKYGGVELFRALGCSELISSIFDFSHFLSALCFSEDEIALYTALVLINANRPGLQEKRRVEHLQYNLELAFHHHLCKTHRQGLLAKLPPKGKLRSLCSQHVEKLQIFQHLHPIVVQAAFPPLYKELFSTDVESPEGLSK
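Read-out: Photinus luciferase luminescence; inhibitors lower reporter signal. Insect Schneider cells with Gal4-ROR gamma fusion under metallothionein promoter, UAS reporter; 700 uM final copper sulfate induction, 20 hr, ambient temperature.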
Active calls of the source: *; i = inactive; u = inconclusive; x = no result given; [ ] = another dose, or the depositor's remark. Rows were chosen to be rich in hits. Some 18% of all compounds tested hit in one or more screens of this group. Unless noted, calls come from the whole dose curve; as a rule, active = well fitted curve in the direction sought with a large enough effect; inconclusive = small, poorly fitted or top-dose-only effect, or another doubt; inactive = no such curve, though single readings can be large; an effect the other way counts as inactive or inconclusive. Unless noted, % is set by controls: 0 for no effect and ±100 for the full control effect.

SMILES	LDHA inh	DT40 TDP1 CPT	TDP1 cell noCPT	IL1B secr inh	Gal4-VP16 FLuc	RORgamma inh
CC(C)NC(=O)c1cnc2sc(N3CCCCCC3)nn2c1=O	-10	-4%	-20%	x	x	x
O=c1c2ccccc2[nH]c2ccccc12	-7	8.2µM*	16µM*	-9	20µM*	u
Clc1ccc(NCc2nc3ccccc3n2CCOc2ccccc2)cc1	0	13µM*	21µM*	x	x	x
COc1cccc(C2C3=C(COC3=O)Nc3c2c(=O)n(C)c(=O)n3C)c1OC (stereo unspecified)	-2	x	x	x	x	x
COc1cccc(CNC(=O)Cn2cc3c(n2)-c2c(oc(C(=O)N4CCOCC4)c2C)CC3)c1	19	18µM*	21µM*	x	x	x
COc1cccc(C#Cc2ccc3c(c2)O[C@H](CN(C)S(=O)(=O)c2ccccc2F)[C@H](C)CN([C@H](C)CO)S3(=O)=O)c1	-1	-30%	u	1	x	x
O=S(CCN1CCC(n2cccc2)CC1)c1ccccc1 (stereo unspecified)	-5	x	x	x	x	x
COc1ccc(NC(=O)NCCCN2CCC(Cc3ccccc3)CC2)cc1	-6	u	u	u	-4%	-6%
COc1ccc(NC(=O)CN2C(=O)C(c3ccccc3)=NC23CCCCCC3)cc1	-1	u	u	-56*	1%	u
CCc1ccc(C2C=C(c3ccc(C)cc3)Nc3nnnn32)cc1 (stereo unspecified)	9	x	x	x	x	x
Cc1ccc2cccc(NC(=O)COc3ccc(C(C)C)cc3)c2n1	-7	x	x	x	x	x
COc1ccc(C2=C(Nc3ccc(C)cc3C)c3ccccc3C2=O)cc1	2	13µM*	u	x	x	x
Cn1cnc2c1c(=O)n(CC(=O)Nc1ccc3c(c1)OC1(CCCC1)O3)c(=O)n2C	11	x	x	x	x	x
COc1ccc(N(CC(=O)NCCSCc2ccccc2Cl)S(C)(=O)=O)cc1Cl	-15	12µM*	u	0	-1%	34%
CC(=O)c1ccc(NS(=O)(=O)c2ccc(C(C)(C)C)cc2)cc1	-6	u	u	0	-19%	u
CC(=O)Nc1nonc1-c1nnc(SCC(=O)Nc2ccc(C)c(Cl)c2)n1-c1ccccc1	-1	u	16µM*	x	x	x
CC(C)CCN1CCC(n2nccc2NC(=O)c2ccc3c(c2)OCO3)CC1	-2	16%	-9%	-67*	-4%	-5%
Cc1cccc(NC(=O)c2oc3ccc(S(=O)(=O)N(C)C4CCCCC4)cc3c2C)c1C	-5	10µM*	8.2µM*	x	x	x
C=CCN(CC=C)CC(O)Cn1c2ccccc2c2ccccc21 (stereo unspecified)	3	u	23µM*	-74*	0%	1%
CCc1nnc(Cn2cnc3scc(-c4ccccc4)c3c2=O)o1	2	x	x	x	x	x
O=C(NCc1ccccc1)C1CCN(S(=O)(=O)c2ccc(N3CCCC3=O)cc2)CC1	-8	-20%	21µM*	-21	4%	0%
O=C(Nc1cc(-c2ccccc2)[nH]n1)c1ccccc1F	-3	-27%	u	-57*	-9%	-42%
CN(C)CCCN(C(=O)COc1ccccc1)c1nc2cc3c(cc2s1)OCO3	-4	9%	-29%	i	9%	1%
CCOCCCNC(=O)c1ccc(C#N)cc1	-1	x	x	x	x	x
COc1ccc2nc(Nc3nc(-c4ccccc4)cc(=O)[nH]3)nc(C)c2c1	8	x	x	x	x	x
SMILES	LDHA inh	DT40 TDP1 CPT	TDP1 cell noCPT	IL1B secr inh	Gal4-VP16 FLuc	RORgamma inh
COc1ccc(NS(=O)(=O)c2csc(C(=O)Nc3ccccc3)c2)cc1	-4	u	u	0	20µM*	13µM*
CC(C)Cc1ccc(CN2CCCC(NC(=O)c3ccnn3C)C2)cc1 (stereo unspecified)	-1	18µM*	23µM*	-23	u	u
CCOc1ccccc1N1CCN(C(=O)Cc2ccc(S(=O)(=O)N3CCOCC3)s2)CC1	-7	u	21µM*	-11	x	x
c1ccc2sc(-c3ccc4c(c3)OCO4)nc2c1	0	u	u	5	2.2µM*	u
FC(F)Sc1ccc(NC(=S)NC2CCCC2)cc1	-11	u	16µM*	-3	u	11µM*
Cc1cccc(Nc2nnc(-c3ccc(C)c(S(=O)(=O)N4CCN(C)CC4)c3)c3ccccc23)c1	-8	21µM*	u	x	x	x
O=C(Nc1cccc(S(=O)(=O)N2CCCC2)c1)c1cccc(S(=O)(=O)N2CCOCC2)c1	-1	u	u	50	x	x
Cc1ccc2nc(COc3ccccc3C(=O)O)cn2c1	12	x	x	x	x	x
CC(=NC1CCCC1)c1c(C)[nH]n(-c2nc3ccccc3s2)c1=O	-16	u	u	-17	u	3.5µM*
COc1ccc(-c2ocnc2C(=O)Nc2cc(Cl)ccc2C)cc1OC	1	x	x	x	x	x
CNS(=O)(=O)c1ccc(CCC(=O)Nc2nc(C)c(C)s2)cc1	0	x	x	x	x	x
COc1ccc(-c2nc3ccccc3n2Cc2ccc(C)cc2)cc1	1	16µM*	u	-26	u	13µM*
CCOC(=O)C(C)Sc1nc(-c2ccccc2Cl)cc(-c2ccccc2)c1C#N (stereo unspecified)	-2	13µM*	u	x	x	x
COC(=O)C1CCN(C(=O)/C=C/c2ccc3c(c2)OCO3)CC1	-4	u	16µM*	23	4%	-16%
COc1cccc(NC(=O)CSc2nc3n[nH]c(C)c3c(=N)n2-c2cccc(OC)c2)c1	-3	23µM*	21µM*	-51*	-1%	33%
